From PubChem
ALDH1A1 inh-1 = inhibitors of human aldehyde dehydrogenase 1A1; Potency, µM (series often up to 75.3 µM), without a hit: at the top dose activity, negative = inhibition, most hits filed as inhibitors; AID 1030; 220,000 compounds, 7.3% hits; Purified ALDH1A1, NADH fluorescence, propionaldehyde substrate; P00352;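 further: potency means the concentration at half of the fitted maximal effect; plate controls were no enzyme wells and a reference inhibitor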
Target sequence (P00352 whole entry, looked up): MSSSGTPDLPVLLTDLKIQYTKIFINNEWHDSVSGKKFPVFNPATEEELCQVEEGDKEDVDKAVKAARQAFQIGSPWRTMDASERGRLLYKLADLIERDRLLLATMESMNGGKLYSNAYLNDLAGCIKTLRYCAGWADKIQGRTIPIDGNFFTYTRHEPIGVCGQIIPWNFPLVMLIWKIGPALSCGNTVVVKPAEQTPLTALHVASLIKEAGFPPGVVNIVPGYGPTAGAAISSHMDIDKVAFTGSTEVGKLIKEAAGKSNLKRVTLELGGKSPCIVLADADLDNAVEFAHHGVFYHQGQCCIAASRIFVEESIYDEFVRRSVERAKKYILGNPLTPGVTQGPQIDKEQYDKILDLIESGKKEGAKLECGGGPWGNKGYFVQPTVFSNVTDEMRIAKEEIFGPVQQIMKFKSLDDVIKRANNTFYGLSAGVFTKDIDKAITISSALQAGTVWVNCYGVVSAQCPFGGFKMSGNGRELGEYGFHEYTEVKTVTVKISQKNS
CBFb RUNX1 block = CBF-beta/RUNX1 interaction disruption; AID 1477; 230,000 tested, under 10 active; AlphaScreen CBFb-His/RUNX1-biotin binding, biochemical; Potency, µM (titrated, usually from 59.8 µM), without a hit: at the highest dose activity, negative = inhibition, usual class: inhibitors; active means well fitted curve in the direction sought with a large enough effect; inconclusive means small, poorly fitted or top-dose-only effect, or another doubt; inactive means no such curve, though single readings can be large; an effect the other way counts as inactive or inconclusive; further: % of control where 0% means no effect
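Inhibition was taken as any reduction in AlphaScreen signal from the CBF-beta–RUNX1 pair (His and biotin tags, 30 nM each), measured after compound (15 min) and bead (90 min) incubations at room temperature.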
HTT aggregate = reduces HttQ103-GFP aggregates in PC12 cells; 220,000 compounds, 1.1% hits; AID 1688; PC12 HttQ103-GFP aggregates, Acumen cytometry, 40 h; Potency, µM (top dose mostly 46.1 µM), for inactives: at the top dose activity change, negative = inhibition, usual class: inhibitors; active means well fitted curve in the direction sought with a large enough effect; inconclusive means small, poorly fitted or top-dose-only effect, or another doubt; inactive means no such curve, though single readings can be large; an effect the other way counts as inactive or inconclusive; further: potency means the concentration at half of the fitted maximal effect; on the % scale 0 is the no-effect control and ±100 the full control effect; nearly all actives have a fitted effect of over 60% in size
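PC12 cells stably carrying ecdysone-inducible HTT exon 1 Q103–GFP were induced with tebufenozide (100 nM final) and treated with library compounds in titration. GFP aggregates in lysates were counted by laser scanning cytometry.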
JMJD2E inh = JMJD2E (human) inhibition. B2RXH2. JMJD2E catalytic domain, FDH-coupled NADH fluorescence (FDH is formaldehyde dehydrogenase). Potency, µM (top dose mostly 57.1 µM), for inactives: at the top dose activity change, negative = inhibition, hits mostly inhibitors. 230,000 compounds, 1.6% hits;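 further: potency means the concentration at half of the fitted maximal effect; 0% = wells with enzyme and -100% = buffer wells without enzyme; nearly all actives have a fitted effect of over 50% in size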
HPGD block = HPGD (human) dehydrogenase inhibition | Potency, µM, for the others: at the top dose activity change, negative = inhibition, usual class: inhibitors | 150,000 compounds, 4.3% hits | purified HPGD, NADH fluorescence kinetic, PGE2 substrate | AID 894; further: potency means the concentration at half of the fitted maximal effect; on the % scale 0 is the no-effect control and ±100 the full control effect
Target sequence (P15428 whole entry, looked up): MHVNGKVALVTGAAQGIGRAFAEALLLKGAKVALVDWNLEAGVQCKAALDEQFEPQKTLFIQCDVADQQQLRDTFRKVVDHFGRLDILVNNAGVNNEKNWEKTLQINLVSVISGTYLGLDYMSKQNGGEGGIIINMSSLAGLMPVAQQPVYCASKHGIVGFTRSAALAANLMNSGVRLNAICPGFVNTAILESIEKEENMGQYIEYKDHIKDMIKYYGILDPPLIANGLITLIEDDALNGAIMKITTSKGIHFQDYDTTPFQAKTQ
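20 nM HPGD preincubated 15 min at room temperature with compound in 50 mM Tris-HCl pH 8, 0.01% Tween 20. Started with 1 mM NAD+ and 30 uM prostaglandin E2; NADH fluorescence (360/450 nm) read 5 times over 30-s intervals, last minus first.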
HTT cytoprotect = protects HTT-Q103 PC12 cells, measured by ATP. AID 1471. Potency, µM (series often up to 56.4 µM), for inactives: cytoprotection (ATP increase), hits mostly activators. 230,000 compounds, 0.14% hits. PC12 HTT-Q103 induced, cytoprotection, ATP luminescence, 40 h; active means well fitted curve in the direction sought with a large enough effect; inconclusive means small, poorly fitted or top-dose-only effect, or another doubt; inactive means no such curve, though single readings can be large; an effect the other way counts as inactive or inconclusive; further: potency means the concentration at half of the fitted maximal effect; % of control where 0% means no effect; nearly all actives have a fitted effect of over 45% in size
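ATP quantification (ATPlite) reports survival of PC12 cells in which tebufenozide, 100 nM final, switches on Htt exon 1 with 103 glutamines linked to GFP; compounds are titrated.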
HPGD inh cf = confirmation of human HPGD inhibitors | shares compounds with HPGD block | 90 compounds, 90% hits | recombinant HPGD, NADH fluorescence, PGE2 substrate | Potency, µM (highest dose often 57.1 µM), for the others: top-dose activity change, negative = inhibition, actives largely listed as inhibitors; calls by dose curve
ALDH1A1 inh-2 = Confirms inhibition of human ALDH1A1 with counterscreen | shares compounds with ALDH1A1 inh-1 | purified ALDH1A1, NADH fluorescence, propionaldehyde/NAD+ | Potency, µM (doses to about 57.1 µM), for inactives: at the highest dose activity change, negative = inhibition, actives largely listed as inhibitors | 90 compounds, 90% hits | AID 493210; calls by dose curve
* hit, by the source's call; ? = inconclusive; . = not tested or not shown; [ ] = another dose, or the depositor's remark. Most compounds without a hit are left out; they make up all but 9.8% or so of the library. Unless noted, the call rests on the fitted dose curve; in most records, active means well fitted inhibition curve with a large enough effect (not every such curve was filed as active); inconclusive means small, poorly fitted or top-dose-only effect, or another doubt; inactive means no such curve, though single readings can be large or run the other way.

SMILES	ALDH1A1 inh-1	CBFb RUNX1 block	HTT aggregate	JMJD2E inh	HPGD block	HTT cytoprotect	ALDH1A1 inh-2	others
CCOC(=O)OCC1OC(C#Cc2ccccc2)C=CC1Oc1cccc(N(C)C)c1 (stereo not given)	?	-2%[13.1 µM]	.	.	.	6%[10 µM]	.
Cc1cccc(-n2cc(CN(C)Cc3nccn3C)c(-c3cccc(F)c3)n2)c1	?	-8%	5%[9.22 µM]	-17%	.	9%[10 µM]	.
CN(Cc1ccccc1)Cc1nc2c(c(=O)n(C)c(=O)n2C)n1CCCc1ccccc1	0.71µM*	13%	-9%	5%	-5%	-4%[0.074 µM]	0.56µM*
CC(Nc1c([N+](=O)[O-])c(=O)oc2ccccc12)c1ccccc1 (stereo not given)	.	3%	-16%[9.22 µM]	-8%	.	-13%[10 µM]	.
CCOC(=O)N1CCN(Cc2nc3c(c(=O)n(C)c(=O)n3C)n2CCC(C)C)CC1	0.22µM*	2%	14%	3%	-16%	-87%	0.18µM*
CCOC(=O)N1CCN(Cc2nc3c(c(=O)n(C)c(=O)n3C)n2Cc2ccccc2C)CC1	0.25µM*	13%	9%	-4%	-9%	-25%[0.074 µM]	0.35µM*
CC1=C(C(=O)OCc2ccccc2)C(/C=C/c2ccccc2)NC(=S)N1 (stereo not given)	0.2µM*	-15%	?	-17%	-28%	-12%[10 µM]	0.2µM*
CC(=O)NC1C(=O)N(CC(C)C)c2ccccc21 (stereo not given)	0.04µM*	-2%	8%	-5%	-8%	0%[10 µM]	1µM*
COc1ccc(C(=O)N2CCN(c3cccc(Cl)c3)CC2)cc1	4%	-3%	2%	11%	4%	24%[10 µM]	.
COc1ccc(C2(C)NC(=O)N(Cc3cc(Cl)cc4c3OCOC4)C2=O)cc1OC (stereo not given)	-3%	-3%	5%	-2%	-12%	-12%[10 µM]	.
Nc1ccc(O)c(-c2nc3ccccc3s2)c1	-13%	?	15%	?	-13%	-20%	.
O=Cc1cccc(Br)c1	?	13%[21.7 µM]	.	.	-8%	-3%	.
CC#CCN1c2ccccc2[C@]23C[C@@H](C(=O)OC)N(S(=O)(=O)c4ccc(C(F)(F)F)cc4)C2=NC(C(=O)OC)=C(C(=O)OC)[C@H]13	2%[13.5 µM]	3%[13.1 µM]	.	8%[11.4 µM]	2%	-12%[10 µM]	.
CCCCCCCCCCCCCCCC[n+]1cccc(C(=O)N(CC)CC)c1	?	-1%	?	6%	1%	-99%[10 µM]	.
Cc1cc(Cl)c(S(=O)(=O)N2CCN(c3ccc(F)cc3)CC2)cc1OCC(=O)NC1CCCCC1	-4%	-8%	-32%[9.22 µM]	-3%	-19%	-1%	.
COc1ccc(OC)c(-n2nnnc2SCC(=O)Nc2ccc3c(c2)OCCO3)c1	0.063µM*	-1%	2%	1%	.	-19%	0.1µM*
CCOc1cccc(C(=O)NC(=S)Nc2ccc(N3CCN(CC)CC3)cc2)c1	?	-15%	35%	-1%	.	-26%	.
CCC(C)(C)NC(=O)C(c1ccc(F)cc1)N(Cc1ccc(OC)cc1)C(=O)c1cnccn1 (stereo not given)	0%	11%	14%[9.22 µM]	10%	.	15%[10 µM]	.
CC1=C(C(=O)OCC(C)C)C(c2cccs2)NC(=S)N1 (stereo not given)	0.13µM*	-4%	-3%	-4%	.	-5%[10 µM]	0.25µM*
COc1cc(/C=N/NC(=O)c2cccc([N+](=O)[O-])c2)ccc1OCc1ccccc1	?	-1%	-21%	?	?	-18%	.
CCOC(=O)N1CCN(Cc2nc3c(c(=O)n(C)c(=O)n3C)n2CCCc2ccccc2)CC1	0.63µM*	-1%	2%	-3%	3%	11%[0.074 µM]	0.63µM*
OCC(O)/C=N/Nc1nc2ccccc2s1 (stereo not given)	4%	1%	-12%	0%	.	-16%	.
O=C(COC(=O)c1ccccc1C(=O)c1ccc(Cl)cc1)NCC1CCCO1 (stereo not given)	2%	-8%	13%	2%	.	-4%	.
CCOC(=O)N1CCN(C(=O)CN(c2cccc(C)c2)S(=O)(=O)c2ccccc2)CC1	-5%	-2%	-1%	-7%	1%	9%	.
Cc1ccc(NCCC(=O)c2cccc([N+](=O)[O-])c2)c(C)c1	0.13µM*	?	-24%	4%	-19%	22%[10 µM]	0.4µM*
SMILES	ALDH1A1 inh-1	CBFb RUNX1 block	HTT aggregate	JMJD2E inh	HPGD block	HTT cytoprotect	ALDH1A1 inh-2	others
COCCn1c(=O)[nH]c(=O)c2c1nc(-c1cc(Br)c3c(c1)OCO3)n2Cc1ccccc1	0.11µM*	?	5%	18%	.	5%[10 µM]	0.079µM*
Fc1ccccc1-n1cc(-c2ccccc2)[nH]c1=S	14%	-12%	4%	-21%	.	-4%[10 µM]	.
COC(=O)c1sccc1NC(=O)CSc1nnnn1-c1ccccc1C	0.56µM*	10%	4%	-3%	?	-14%	0.79µM*
S=c1[nH]nc(-c2ccc(Cl)cc2Cl)n1Cc1ccccc1	32µM*	2%	3%	-1%	16µM*	.	.
COc1ccc(-c2cc(=O)c3c(O)c(OC)c(OC)c(OC)c3o2)cc1	0.11µM*	.	.	0%	-11%	.	0.63µM*
COc1ccccc1C(=O)Nc1ccc(C(=O)N2CCCC2)cc1	-5%	1%	-4%	11%	1.4µM*	-23%	.	HPGD inh cf=1µM*
COC(=O)C1=C(C(=O)OC)[C@@H]2N(C)c3ccccc3[C@@]23C[C@@H](C(=O)OC)N(S(=O)(=O)c2ccc(C)cc2)C3=N1	15%[13.5 µM]	6%[13.1 µM]	.	-4%[11.4 µM]	-2%	-3%[10 µM]	.
Cc1ccc(Cn2c(CN3CCN(C(=O)c4ccco4)CC3)nc3c2c(=O)n(C)c(=O)n3C)cc1	0.16µM*	-4%	?	0%	-11%	7%[0.074 µM]	0.5µM*
COc1ccccc1-n1nnnc1SCC(=O)Nc1cc(C)on1	0.71µM*	1%	-7%	-3%	-8%	7%[0.074 µM]	0.89µM*
COc1ccccc1NC(=O)CN1CCN(CC(=O)Nc2ccc3c(c2)OCCO3)CC1	3.5µM*	1%	-26%	-2%	-2%	-7%	3.2µM*
Cc1ccc2occ(/C=N/O)c(=O)c2c1	?	1%	1%	-8%	-18%	-5%	.
COc1ccccc1CN(CC(=O)NCc1ccc2c(c1)OCO2)C(=O)c1ccc2c(c1)OCCO2	0.079µM*	-6%	6%	-10%	-1%	-15%[10 µM]	0.045µM*
CCOC(=O)c1cn(Cc2c(C)c(C)c(C)c(C)c2C)nn1	0%	-3%	4%	-3%	-5%	.	.
CCCCC(=O)N1CCCC(C(=O)OCC)C1 (stereo not given)	10%	4%	5%	1%	-7%	3%	.
